The values below come from PubChem BioAssay (NCATS).

Inconclusive results are not listed. Values without a mark were called inactive. Activity calls are given as the source filed them. Unless noted, the call rests on the fitted dose curve; in most records, active means well fitted curve in the direction sought with a large enough effect; inconclusive means small, poorly fitted or top-dose-only effect, or another doubt; inactive means no such curve, though single readings can be large; an effect the other way counts as inactive or inconclusive.

Assay [1] is described as follows: qHTS for Inhibitors of Plasmodium falciparum (GB4) proliferation (AID 504315). Further: nearly all actives have a fitted effect of over 50% in size. Further: potency means the concentration at half of the fitted maximal effect. The essentials:
(§1)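 Erythrocytes infected with P. falciparum line (0.3% parasitemia, 2.5% hematocrit final) incubated with compounds 72 h at 37 °C, 5% CO2; SYBR Green lysis buffer added, fluorescence read next day. Normalized to 0.29 uM artemisinin and DMSO.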

For assay [2], the target named is Atrial natriuretic peptide receptor 1 (Homo sapiens) (UniProt P16066). Kind of assay: Natriuretic polypeptide receptor (hNpr1) antagonism - Pilot CMLD screen (AID 1347052; calls by dose curve;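 further: cGMP level read as GloSensor luciferase luminescence after agonist stimulation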; further: potency means the concentration at half of the fitted maximal effect).
Assay [3] is described as follows: qHTS for Inhibitors of Plasmodium falciparum (DD2) proliferation (AID 504314).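 Further: parasite DNA measured by SYBR Green fluorescence after red cell lysis; plate controls were DMSO vehicle for no effect and artemisinin wells for full effect.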 The essentials: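 Infected RBCs, 0.3% parasitemia, 2.5% Hct; compound 72 h, 37C/5% CO2; lyse + SYBR Green I, RT overnight, dark; read ex485/em535; normalize to DMSO and artemisinin 0.29 uM.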
(In general: qHTS replaces the single test concentration by a dilution series.)

Assay [4] is described as follows: qHTS for Inhibitors of Plasmodium falciparum (CP250) proliferation (AID 504320). Further: potency means the concentration at half of the fitted maximal effect. In outline: as §1
Assay [5] is described as follows: qHTS for Inhibitors of Plasmodium falciparum (7G8) proliferation (AID 504316). Further: nearly all actives have a fitted effect of over 65% in size. Further: potency means the concentration at half of the fitted maximal effect. The essentials: as §1
A short description of assay [6]: qHTS for Inhibitors of Plasmodium falciparum (HB3) proliferation (AID 504318). Further: nearly all actives have a fitted effect of over 60% in size. Further: potency means the concentration at half of the fitted maximal effect. In outline: as §1

Chain of Atrial natriuretic peptide receptor 1 (Homo sapiens) (P16066 whole entry, looked up): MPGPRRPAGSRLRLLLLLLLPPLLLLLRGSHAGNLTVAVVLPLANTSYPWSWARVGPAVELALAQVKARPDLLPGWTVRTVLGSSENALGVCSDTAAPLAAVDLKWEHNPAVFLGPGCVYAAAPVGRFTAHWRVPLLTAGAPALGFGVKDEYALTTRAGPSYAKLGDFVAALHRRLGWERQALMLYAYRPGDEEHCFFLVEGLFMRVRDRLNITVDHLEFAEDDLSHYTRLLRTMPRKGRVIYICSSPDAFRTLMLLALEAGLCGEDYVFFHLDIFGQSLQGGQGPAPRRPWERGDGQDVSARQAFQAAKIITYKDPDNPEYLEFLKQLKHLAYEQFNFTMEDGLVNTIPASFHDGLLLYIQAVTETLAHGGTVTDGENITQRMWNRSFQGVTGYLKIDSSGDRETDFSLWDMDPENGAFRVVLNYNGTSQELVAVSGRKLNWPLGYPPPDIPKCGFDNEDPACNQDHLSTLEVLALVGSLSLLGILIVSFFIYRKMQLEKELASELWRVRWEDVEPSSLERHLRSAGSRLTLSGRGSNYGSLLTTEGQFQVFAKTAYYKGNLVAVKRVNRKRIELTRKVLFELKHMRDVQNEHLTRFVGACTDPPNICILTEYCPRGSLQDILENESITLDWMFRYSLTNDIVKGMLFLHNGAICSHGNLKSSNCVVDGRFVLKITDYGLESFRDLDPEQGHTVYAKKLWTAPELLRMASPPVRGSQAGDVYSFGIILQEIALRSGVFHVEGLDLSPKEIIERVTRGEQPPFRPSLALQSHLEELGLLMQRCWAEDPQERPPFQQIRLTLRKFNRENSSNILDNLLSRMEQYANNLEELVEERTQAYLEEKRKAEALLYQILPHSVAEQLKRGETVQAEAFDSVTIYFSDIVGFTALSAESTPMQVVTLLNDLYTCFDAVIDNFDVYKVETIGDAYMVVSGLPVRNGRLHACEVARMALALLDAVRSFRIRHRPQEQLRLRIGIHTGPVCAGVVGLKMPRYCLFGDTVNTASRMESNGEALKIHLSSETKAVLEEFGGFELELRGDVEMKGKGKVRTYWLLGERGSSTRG

Turning to `CC(C)[C@@H](OCc1ccccc1)[C@H](C)CON=C1[C@H]2CCn3c(=O)n(-c4ccccc4)c(=O)n3[C@@H]2[C@H](O)[C@@H]2O[C@H]12`, the Potency entry in assay [1] and in assay [2] was “inactive” in each case.
Turning to `CCCCCCCC1=Cc2ccccc2C(CC(=O)c2ccccc2)N1C(=O)OC` (stereo not drawn), the activity, negative = inhibition in assay [3] was -4.11% [at 1.12 µM]. For the same molecule, the Potency entry in assay [4] and in assay [2] was “inactive” in each case.
On to `C=CCN1C=C2C(=O)C(C)(OC(=O)c3ccco3)C(=O)C(C=C)=C2C=C1C1CC1` (stereo not drawn), for which the activity, negative = inhibition in assay [3] is 2.08% [at 1.12 µM]. Besides, the Potency result in assay [4] and in assay [2] was “inactive” throughout.
On to `C[C@H](O)CON1C(=O)c2ccccc2C1=O`, for which the Potency result in assay [3], in assay [4] and in assay [2] was “inactive” throughout.
On to `Cc1ccccc1Nc1oc(-c2ccccc2)nc1C=Cc1ccccc1`, for which the Potency entry in assay [3], in assay [4] and in assay [2] was “inactive” each time.
On to `CC(=O)OC[C@H]1O[C@H](CC=NOCC[C@@H]2C=C[C@@H](OC(C)=O)[C@@H](COC(C)=O)O2)C=C[C@@H]1OC(C)=O`, for which the Potency result in assay [1], in assay [5], in assay [6], in assay [4] and in assay [2] was “inactive” in each case.
On to `C[C@@H]1C=CCC(=O)OC[C@H](C)C(=O)OC[C@H]2O[C@H]1C=C[C@H]2O`, for which the Potency result in assay [1], in assay [5], in assay [6], in assay [4] and in assay [2] was “inactive” each time.
Take `COC(=O)NC(c1ccccc1)c1c[nH]c2ccc(OC)cc12` (stereo not drawn): the Potency result in assay [1], in assay [5], in assay [6], in assay [4] and in assay [2] was “inactive” throughout.
As to `C=C(C)C(O)C=Cc1ccc(C(F)(F)F)cc1` (stereo not drawn), the Potency result in assay [1], in assay [5], in assay [6] and in assay [4] was “inactive” each time. Besides, the Potency in assay [2] was 5.31 µM (active).
Turning to `COc1ccc([C@]23Cc4ccccc4[C@H](O2)C2=C(O3)C(=O)c3ccccc3C2=O)cc1`, the Potency in assay [1] is 1.69 µM (active); in assay [5], 1.69 µM (active); in assay [6], 1.51 µM (active). For the same molecule, the Potency entry in assay [4] and in assay [2] was “inactive” each time.
Consider `COC(=O)N[C@H](c1ccccc1)C(C(=O)OC)C(=O)OC`, for which the Potency is 1.51 µM (active) in assay [1], 1.9 µM (active) in assay [5] and 1.9 µM (active) in assay [6]. In addition, the Potency entry in assay [4] and in assay [2] was “inactive” in each case.
As for `N#Cc1ccc2c(c1)C[C@]1(c3ccsc3)OC3=C(C(=O)OC4(CCCCC4)C3)[C@H]2O1`, the Potency result in assay [1], in assay [5], in assay [6], in assay [4] and in assay [2] was “inactive” each time.
For `CCN1C(=NCCc2c[nH]c3ccccc23)NC(c2ccccc2)C(C(=O)OC)=C1C` (stereo not drawn), the Potency result in assay [1], in assay [5], in assay [6], in assay [4] and in assay [2] was “inactive” in each case.
In the case of `COCCN1C(=O)CC[C@@]23C1=NC(C(=O)OC)=C(C(=O)OC)[C@@H]2N(C)c1ccccc13`, the Potency entry in assay [1], in assay [5], in assay [6], in assay [4] and in assay [2] was “inactive” throughout.
Consider `C[C@@H]1CC[C@H]2C(=O)N(Cc3ccccc3)C[C@@H](O)CN2[C@@H]1c1cccc(Br)c1`, for which the Potency result in assay [1], in assay [5], in assay [6], in assay [4] and in assay [2] was “inactive” throughout.
For the molecule `CC1(OC(=O)C2CCCC2)C(=O)C=C2C=C3CCCCN3C=C2C1=O` (stereo not drawn), the Potency result in assay [1], in assay [5], in assay [6], in assay [4] and in assay [2] was “inactive” each time.
`CCN1C(=NCc2cccc(C(F)(F)F)c2)NC(c2cccs2)C(C(=O)OC)=C1C` (stereo not drawn): the Potency entry in assay [1], in assay [5], in assay [6], in assay [4] and in assay [2] was “inactive” each time.
On to `C=CCN1C(=O)[C@]2(O[C@H](C)CC3=CCCC32)c2c(Br)cccc21` (stereo partly drawn), for which the Potency entry in assay [1], in assay [5], in assay [4] and in assay [2] was “inactive” each time.
As to `C#CCNC(=O)[C@H]1C=C(OC)C(=O)C[C@H]2c3ccccc3C[C@]12C`, the Potency result in assay [1], in assay [5], in assay [6], in assay [4] and in assay [2] was “inactive” throughout.
Take `CC(=O)C1=C(C)N(Cc2ccccc2)C(=O)NC1c1ccc(Br)cc1` (stereo not drawn): the Potency result in assay [1], in assay [5], in assay [6], in assay [4] and in assay [2] was “inactive” in each case.
Turning to `COC(=O)N[C@H](CC(C)=O)c1ccccc1`, the Potency entry in assay [1], in assay [5], in assay [6], in assay [4] and in assay [2] was “inactive” in each case.
`O=C1C2=C(C(=O)c3ccccc31)[C@H]1O[C@](CCCCN3C(=O)c4ccccc4C3=O)(Cc3ccccc31)O2`: the Potency in assay [1], in assay [5] and in assay [6] was 1.69 µM (active) each time. Also, the Potency entry in assay [4] and in assay [2] was “inactive” each time.
For the molecule `CCOC(=O)CN1C(=O)NC(c2cccc(F)c2)C(C(=O)OC)=C1C` (stereo not drawn), the Potency entry in assay [1], in assay [5], in assay [6], in assay [4] and in assay [2] was “inactive” throughout.
For `Cc1cc2c(c(=O)n1Cc1ccccc1)[C@H]1O[C@](CCCCN3C(=O)c4ccccc4C3=O)(Cc3ccccc31)O2`, the Potency is 1.9 µM (active) in assay [1], 1.69 µM (active) in assay [5], 1.69 µM (active) in assay [6] and 1.35 µM (active) in assay [4]. The Potency result in assay [2] is “inactive”.
As to `COC(=O)N[C@H](C(C(=O)OC)=C(C)NCc1ccccc1)c1ccco1`, the Potency result in assay [1], in assay [5], in assay [6], in assay [4] and in assay [2] was “inactive” in each case.
